# Sampled rows, rich in hits. Any-hit rate of the full collection: about 4.8%.
# NR1D1 modulator: modulators of Rev-erb alpha DNA binding, primary screen, biochemical, FITC-DNA, fluorescence polarization, uHTS | Nuclear receptor subfamily 1 group D member 1 (Homo sapiens), P20393 | AID 1259318, 2017 | actives 0.79% (n = 370,000) | activity, % at 10 µM | Rev-erbα–FITC-DNA binding, 90 min;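 active = activity above about 14%, limit read from the data; passing the limit was not always enough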;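 also: 0% = DMSO wells with 35 nM protein and 100% = DMSO wells with 750 nM protein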
# Target sequence (P20393 whole entry, looked up): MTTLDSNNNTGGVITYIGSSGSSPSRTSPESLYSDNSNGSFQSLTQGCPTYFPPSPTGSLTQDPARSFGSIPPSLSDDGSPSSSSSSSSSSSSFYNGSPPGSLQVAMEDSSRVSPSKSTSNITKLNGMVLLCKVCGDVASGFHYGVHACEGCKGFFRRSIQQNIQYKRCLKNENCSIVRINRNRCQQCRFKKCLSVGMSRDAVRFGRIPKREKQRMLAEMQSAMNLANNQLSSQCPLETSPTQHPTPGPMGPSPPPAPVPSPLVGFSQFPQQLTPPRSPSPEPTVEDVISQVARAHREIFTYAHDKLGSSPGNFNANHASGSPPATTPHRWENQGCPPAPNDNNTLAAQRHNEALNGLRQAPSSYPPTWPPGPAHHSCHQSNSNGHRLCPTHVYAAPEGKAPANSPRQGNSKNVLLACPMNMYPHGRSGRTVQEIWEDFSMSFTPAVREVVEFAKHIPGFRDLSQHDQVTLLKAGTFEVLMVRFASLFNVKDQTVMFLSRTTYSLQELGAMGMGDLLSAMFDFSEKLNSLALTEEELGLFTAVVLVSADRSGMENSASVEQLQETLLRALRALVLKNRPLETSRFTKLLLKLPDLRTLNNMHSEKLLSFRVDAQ
# hgDAF-12 ag: H. glycines DAF-12 receptor agonists, primary screen, cell-based, luminescence, HEK293, GAL4 fusion, UAS-luciferase; Nuclear hormone receptor DAF-12 (Heterodera glycines), GAL4 fusion; HEK293 GAL4-hgDAF12 UAS-luciferase reporter, agonist luminescence; normalized to butyrate control; activation, % at 6.8 µM; actives 1.8% (n = 370,000);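 active = activation above a cutoff set at the mean of all screened compounds plus 3 SD, cut at about 10% in these data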;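 also: 0% = DMSO wells and 100% = sodium butyrate wells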
# ssDAF-12 act: S. stercoralis DAF-12 nuclear receptor activators, primary screen, cell-based, luminescence, HEK293, GRIP1 co-expression, lit1-tk-luc. HEK293 ssDAF-12/GRIP1 lit1-tk-luc reporter; % of 3 µM dafachronic acid response. activation, % at 6.8 µM. actives 1% (n = 370,000). AID 652126, 2013;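 active = activation above the mean over all tested compounds plus 3 SD, cut at about 0.9% in these data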;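 also: 0% = DMSO-only wells and 100% = 3 µM delta7-dafachronic acid wells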
# DAX1 inh-1: DAX1 (NR0B1) inhibitors, primary screen, cell-based, HEK293, Gal4-DAX1, luciferase luminescence. inhibition, % at 6.75 µM. HEK293 Gal4-DAX1 luciferase reporter. Nuclear receptor subfamily 0 group B member 1 (Homo sapiens), P51843. actives 0.99% (n = 340,000);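 active = inhibition above the mean over all tested compounds plus 3 SD, cut at about 4.2% in these data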;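 also: 0% = DAX1-transfected cells with DMSO and 100% = empty-vector control cells with DMSO; inhibition shows as a rise in luminescence from relieved DAX1 repression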
# hcDAF12 agonist: H. contortus DAF-12 nuclear receptor activators, primary screen, cell-based, luminescence, HEK293, lit1-tk-luc reporter; actives 1.4% (n = 370,000); HEK293 hcDAF-12 lit1-tk-luc reporter; 0% DMSO, 100% Δ7-dafachronic acid; activation, % at 6.8 µM;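 active = activation above the mean of all tested compounds plus 3 SD, cut at about 5.5% in these data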;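 also: 100% = response to 3 µM Δ7-dafachronic acid high control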
# DAX1 inh-2: DAX1 (NR0B1) inhibitors on StAR promoter, primary screen, cell-based, luminescence, SF-1 (NR5A1), full-length DAX-1 | inhibition, % at 6.8 µM | actives 1.1% (n = 370,000) | HEK293T StAR-luciferase reporter, SF-1/DAX-1 repression relief | AID 652010, 2013;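 active = inhibition above the mean over all tested compounds plus 3 SD, cut at about 3.6% in these data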;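 also: 0% = DAX-1 cells with DMSO and 100% = cells lacking DAX-1 with DMSO; higher inhibition means more luminescence from relief of DAX-1 repression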
# LXRb hcDAF ctr: LXR agonists, Gal4 luciferase reporter, confirmation, counter-screen for hcDAF-12 agonist project, cell-based, luminescence, HEK293, H. contortus campaign; shares compounds with hcDAF12 agonist; HEK293 Gal4-LXR tk-luc reporter, 24 h; normalized: DMSO 0%, positive control 100%; activation, % at 6.8 µM; 3,400 tested, under 10 active; AID 743027, 2013;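 active = mean percent activation of the reporter above a cutoff set as the average over tested compounds plus their standard deviation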
# hcDAF12 conf: H. contortus DAF-12 receptor agonists, confirmation, cell-based, luminescence, HEK293, lit1-tk-luc, triplicate | activation, % at 6.8 µM | HEK293 hcDAF-12 lit1-tk-luc reporter; % of Δ7-dafachronic acid response | AID 743032, 2013 | shares compounds with hcDAF12 agonist | actives 61% (n = 3,400);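 active = mean activation across triplicate tests above the threshold derived from the earlier primary screen, cut at about 5.5% in these data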;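 also: 0% = DMSO only wells and 100% = 3 µM Δ7-dafachronic acid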
# Active calls of the source: *; nt = not tested or not shown.
SMILES,NR1D1 modulator,hgDAF-12 ag,ssDAF-12 act,DAX1 inh-1,hcDAF12 agonist,DAX1 inh-2,LXRb hcDAF ctr,hcDAF12 conf
COc1ccc(-c2cc3nc(C)cc(C)n3n2)cc1,-14,12*,2.7*,8.0*,9.2*,3,1,13*
O=C(c1ccccc1-c1nc(-c2ccc(F)cc2)no1)N1CCCC1,4,-2,-1,0,0,-1,nt,nt
CC1=CC2C3C(=O)N(c4ccccc4)C(=O)C3C1C(=O)C2(O)C(C)C (stereo not given),-4,1,-1,nt,1,-1,nt,nt
Cn1c(CC(=O)Nc2ccccc2)c(Sc2ccccc2)c2ccccc21,-1,2,0,0,7.5*,0,0,3
CCCCNS(=O)(=O)CC1NCCc2ccccc21 (stereo not given),-4,2,-1,nt,0,-2,nt,nt
CCc1ccc2oc(-c3cc(N)ccc3O)nc2c1,-12,8,0,-2,8.3*,2,1,7.7*
Cc1c[nH]c2cccc(-c3c(Cl)cccc3Cl)c12,17,0,0,nt,-1,-1,nt,nt
OCCCNc1c2ccccc2nc2ccccc12,1,7,2.3*,0,20*,0,2,29*
Cc1ccc(NC(=O)c2ccc3nc[nH]c3c2)nc1,-12,7,0,1,8.9*,9.6*,1,5
CC(=O)n1cc(CO)c2ccccc21,7,0,-1,0,7.2*,1,0,3
Nc1ccccc1-c1nc2ccccc2[nH]c1=O,0,6,-1,1,2,1,nt,nt
CC(=O)N1CCCN(S(=O)(=O)c2ccc3c(c2)c(=O)n(C)c(=O)n3C)CC1,9,1,-1,nt,2,1,nt,nt
COCCN1Cc2cccc(C(=O)Nc3ccc(S(=O)(=O)N4CCOCC4)cc3)c2C1=O,1,-2,-1,4,2,0,nt,nt
O=C(CCC(=O)NCCCc1ccccc1)NCCCc1ccccc1,0,2,-1,1,7.7*,0,0,0
C=CCN1C(=O)[C@]2(OCCC=C[C@H]2C)c2cc(OC)ccc21,0,-5,-1,nt,-2,-1,nt,nt
Clc1ccccc1-c1ccc(/C=N/Nc2nncc(-c3ccccc3)n2)o1,-9,0,0,-2,10*,0,0,3
COc1ccc(C(C#N)N2N=C(c3ccccc3)CC2c2ccccc2)cc1OC (stereo not given),5,7,0,2,8.7*,2,0,2
O=C(/C=C/Nc1cccc([N+](=O)[O-])c1)c1cccs1,6,13*,1.8*,3,13*,2,2,14*
Clc1ccc(CSc2ccc(-c3ccco3)nn2)cc1,6,6,-1,0,1,0,nt,nt
c1ccc(CN2CCN(c3cnc4ccccc4n3)CC2)cc1,1,5,-1,2,2,-1,nt,nt
O=C(C1=C(O)C(=O)N(CCN2CCOCC2)C1c1cccc(F)c1)c1cc2ccccc2o1 (stereo not given),0,1,0,0,8.3*,0,0,3
COC(=O)C1=C(C)N(Cc2ccccc2C(F)(F)F)C(=NCc2ccccc2)NC1c1ccc(Cl)cc1 (stereo not given),2,3,-1,nt,4,-1,nt,nt
COc1ccc(CN2CN3CCc4ccccc4C3CS2(=O)=O)cc1 (stereo not given),-3,-3,-1,nt,-2,-1,nt,nt
Cc1cc(C)cc(N=Cc2[nH]c3ccc(Br)c(Cl)c3c2O)c1,8,-3,0,-1,35*,-1,0,-1
O=C(/C=C/c1ccco1)Nc1cccc2cccnc12,-18,10,1,0,6.8*,1,0,7.0*
SMILES,NR1D1 modulator,hgDAF-12 ag,ssDAF-12 act,DAX1 inh-1,hcDAF12 agonist,DAX1 inh-2,LXRb hcDAF ctr,hcDAF12 conf
CCCCCCC[C@H](N)[C@H](O)C(=O)N(C)[C@@H](CCS(C)=O)C(=O)N[C@@H](Cc1ccc(O)cc1)C(=O)O (stereo not given in full),3,1,-1,nt,-1,nt,nt,nt
Nc1nn(-c2ccccc2)c(N)c1N=Nc1ccc2c(c1)OCO2,4,20*,0,-1,8.4*,2,2,6.5*
CCCn1c(=O)c(C(=O)Nc2cccc(C)c2)c(O)c2ccccc21,-6,1,0,-1,1,0,nt,nt
CCN(CC)C(=O)CC[C@@H]1CC[C@]2(CCCN(S(=O)(=O)c3ccccc3)C2)O1,-1,-3,-1,nt,-3,2,nt,nt
CCC(C)N(Cc1ccc(OC)cc1OC)S(=O)(=O)c1cc(Br)ccc1Br (stereo not given),5,2,-1,nt,-1,-1,nt,nt
c1ccc2nc(-c3nc4ccccc4o3)ccc2c1,-5,4,0,-3,13*,1,2,23*
CCOc1ccccc1C(=O)Nc1ccc(C(=O)NCC2COc3ccccc3O2)cc1 (stereo not given),3,-5,-1,nt,-3,-1,nt,nt
CC(C)(C)c1ccc(C(=O)NCCC(=O)N2CCCC2)cc1,-4,12*,0,3,7.0*,2,1,5
CCCC(=O)Nc1c2c(nn1-c1cccc(C)c1C)CS(=O)(=O)C2,-3,3,0,-1,8.1*,1,0,5
CCOc1cc(/C=N\NC(=O)c2c(C)nc3ccccn23)ccc1O,2,2,-1,0,8.0*,-1,0,2
CCOc1c2ccc(C(=O)NCCc3ccc(C)cc3)cc2nn1CC,0,0,-1,0,2,0,nt,nt
Nc1cc(N)cc(-c2nc3ccccc3[nH]2)c1,2,2,0,0,8.9*,1,0,4
O=C(COCc1ccncc1)N1CCN(c2ccc(F)cc2Cl)CC1,-1,-2,-2,nt,-2,-2,nt,nt
